{
  "source": "the supplement of paper PMC12819154",
  "about": "“High-throughput peptide-centric local stability assay extends protein–ligand identification to membrane proteins, tissues and bacteria” (Nature Structural & Molecular Biology, 2025)",
  "data": [
    {"compound": "CN[C@@H]1C[C@H]2O[C@@](C)([C@@H]1OC)n1c3ccccc3c3c4c(c5c6ccccc6n2c5c31)C(=O)NC4 [staurosporine]", "test": "log2 fold change of tryptic peptide abundance, ligand vs vehicle (limited proteolysis) (log2 ratio); higher = more trypsin-susceptible (destabilized)", "details": "ligand concentration: 20 uM; sample: mouse liver crude lysate; replicate design: treated separately", "values": [
      {"target": "UniProt Q9QZS5 (peptide sequence: TVAACDLLQGLLHKDQR, peptide start residue: 258)", "sequence (Q9QZS5 whole entry)": "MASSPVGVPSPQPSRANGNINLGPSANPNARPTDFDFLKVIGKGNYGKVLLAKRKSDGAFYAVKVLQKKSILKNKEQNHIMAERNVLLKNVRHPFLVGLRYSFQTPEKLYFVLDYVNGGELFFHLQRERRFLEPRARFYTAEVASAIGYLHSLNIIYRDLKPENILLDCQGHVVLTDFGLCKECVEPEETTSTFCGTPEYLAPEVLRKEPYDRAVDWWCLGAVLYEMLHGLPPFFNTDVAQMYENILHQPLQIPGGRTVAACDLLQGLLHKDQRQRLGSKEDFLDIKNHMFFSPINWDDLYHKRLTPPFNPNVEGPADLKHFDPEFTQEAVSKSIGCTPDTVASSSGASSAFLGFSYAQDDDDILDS", "log2 fold change": -2.7},
      {"target": "UniProt Q5EG47 (peptide sequence: DLKPENVLLDAHMNAK, peptide start residue: 150)", "sequence (Q5EG47 whole entry)": "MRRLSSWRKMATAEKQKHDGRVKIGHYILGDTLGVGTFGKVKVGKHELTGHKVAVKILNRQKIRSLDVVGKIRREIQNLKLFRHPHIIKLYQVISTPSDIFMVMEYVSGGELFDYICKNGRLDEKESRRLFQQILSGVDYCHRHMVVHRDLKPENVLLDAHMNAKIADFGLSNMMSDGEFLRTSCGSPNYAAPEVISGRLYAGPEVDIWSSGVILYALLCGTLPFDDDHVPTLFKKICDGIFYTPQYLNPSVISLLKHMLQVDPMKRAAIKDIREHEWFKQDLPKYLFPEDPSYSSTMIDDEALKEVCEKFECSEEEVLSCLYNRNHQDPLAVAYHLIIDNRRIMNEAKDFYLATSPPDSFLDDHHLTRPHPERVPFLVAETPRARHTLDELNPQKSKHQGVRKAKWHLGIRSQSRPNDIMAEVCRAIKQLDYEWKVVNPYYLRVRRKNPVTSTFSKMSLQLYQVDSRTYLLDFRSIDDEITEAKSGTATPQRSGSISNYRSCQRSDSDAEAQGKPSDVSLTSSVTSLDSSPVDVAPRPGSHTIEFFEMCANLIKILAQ", "log2 fold change": -4.22},
      {"target": "UniProt Q8BYC6 (peptide sequence: VLIDLIQR, peptide start residue: 285)", "sequence (Q8BYC6 whole entry)": "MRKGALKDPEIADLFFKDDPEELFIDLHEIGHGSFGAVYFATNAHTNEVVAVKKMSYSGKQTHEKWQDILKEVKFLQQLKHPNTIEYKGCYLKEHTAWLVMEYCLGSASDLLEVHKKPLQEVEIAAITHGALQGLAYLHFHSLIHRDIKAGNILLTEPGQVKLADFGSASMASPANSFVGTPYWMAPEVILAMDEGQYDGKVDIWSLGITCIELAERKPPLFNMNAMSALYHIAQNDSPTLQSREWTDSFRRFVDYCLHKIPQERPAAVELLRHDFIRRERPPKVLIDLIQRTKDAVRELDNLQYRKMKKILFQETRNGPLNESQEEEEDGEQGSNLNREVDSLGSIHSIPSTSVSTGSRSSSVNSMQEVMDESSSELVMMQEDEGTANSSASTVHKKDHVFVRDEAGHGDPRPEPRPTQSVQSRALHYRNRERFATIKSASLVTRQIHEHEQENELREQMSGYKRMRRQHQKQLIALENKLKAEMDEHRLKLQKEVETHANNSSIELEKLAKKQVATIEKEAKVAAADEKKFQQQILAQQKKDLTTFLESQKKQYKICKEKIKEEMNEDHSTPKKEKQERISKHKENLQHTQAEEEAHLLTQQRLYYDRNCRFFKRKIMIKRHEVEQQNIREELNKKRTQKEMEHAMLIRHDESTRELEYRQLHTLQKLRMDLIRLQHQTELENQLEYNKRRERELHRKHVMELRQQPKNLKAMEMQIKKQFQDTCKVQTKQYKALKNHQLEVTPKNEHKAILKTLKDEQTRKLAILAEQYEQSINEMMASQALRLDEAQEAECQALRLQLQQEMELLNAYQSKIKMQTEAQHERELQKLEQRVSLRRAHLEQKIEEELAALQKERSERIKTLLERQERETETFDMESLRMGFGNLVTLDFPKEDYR", "log2 fold change": -1.67},
      {"target": "UniProt Q9DCW4 (peptide sequence: VDLLFLGK, peptide start residue: 117)", "sequence (Q9DCW4 whole entry)": "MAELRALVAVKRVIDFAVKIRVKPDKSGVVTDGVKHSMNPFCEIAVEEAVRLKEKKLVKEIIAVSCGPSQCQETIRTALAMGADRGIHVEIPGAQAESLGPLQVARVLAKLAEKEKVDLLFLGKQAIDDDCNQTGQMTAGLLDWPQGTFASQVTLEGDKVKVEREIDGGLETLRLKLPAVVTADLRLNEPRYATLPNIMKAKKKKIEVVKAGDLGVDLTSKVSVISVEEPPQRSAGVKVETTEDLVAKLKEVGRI", "log2 fold change": 0.27},
      {"target": "UniProt Q99PV0 (peptide sequence: VESHFDLELR, peptide start residue: 677)", "log2 fold change": 0.478},
      {"target": "UniProt P63158 (peptide sequence: HPDASVNFSEFSKKCSER, peptide start residue: 31)", "sequence (P63158 whole entry)": "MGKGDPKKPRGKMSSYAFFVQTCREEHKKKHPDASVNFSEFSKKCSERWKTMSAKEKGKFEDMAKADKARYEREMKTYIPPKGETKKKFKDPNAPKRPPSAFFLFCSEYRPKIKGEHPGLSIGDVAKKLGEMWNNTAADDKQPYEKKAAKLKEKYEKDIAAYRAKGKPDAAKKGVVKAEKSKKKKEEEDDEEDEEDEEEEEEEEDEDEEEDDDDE", "log2 fold change": -0.395},
      {"target": "UniProt O35493 (peptide sequence: ILGPIPAHMIQK, peptide start residue: 392)", "sequence (O35493 whole entry, looked up)": "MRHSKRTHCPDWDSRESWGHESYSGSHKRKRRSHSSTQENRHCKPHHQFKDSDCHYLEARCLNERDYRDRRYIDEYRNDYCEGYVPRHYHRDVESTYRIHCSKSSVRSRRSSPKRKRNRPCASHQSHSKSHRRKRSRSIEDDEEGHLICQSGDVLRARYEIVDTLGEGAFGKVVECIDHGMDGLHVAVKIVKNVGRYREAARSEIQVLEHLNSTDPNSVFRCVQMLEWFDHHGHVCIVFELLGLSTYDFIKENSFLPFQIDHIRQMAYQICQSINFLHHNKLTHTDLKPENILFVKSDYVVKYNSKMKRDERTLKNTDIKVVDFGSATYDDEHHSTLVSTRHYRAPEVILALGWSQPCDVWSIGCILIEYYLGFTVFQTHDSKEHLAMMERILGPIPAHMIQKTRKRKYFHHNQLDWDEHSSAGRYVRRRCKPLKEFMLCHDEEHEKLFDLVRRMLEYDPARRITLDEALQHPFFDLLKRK", "log2 fold change": -2.87}
    ]}
  ]
}
